Data: PubChem BioAssay (NCI)
About 83,000 compounds went through this panel and 20% of them were active in at least one assay; those are over-represented in the sample as a whole.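 Note: values are percent growth. 100 is the growth of untreated cells, values between 100 and 0 indicate rising inhibition; between -100 and 0 indicates cell death.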 Unmarked numbers belong to inactive results. Activity calls are given as the source filed them. Rule for the calls: active = growth percent below 10; inactive = the rest.

Legend:
Experiment in all cases: NCI-60 one-dose screen, 48 h (100 = growth as untreated, 0 = no growth, -100 = all killed)
Conditions in all cases: 10 µM
[1] = system: DU-145 prostate
[2] = system: K-562 leukemia
[3] = system: MDA-MB-231 breast
[4] = system: RXF 393 renal
[5] = system: SF-268 CNS
[6] = system: SF-295 CNS
[7] = system: SF-539 CNS
[8] = system: UACC-257 melanoma
[9] = system: M14 melanoma
[10] = system: HCT-15 colon
[11] = system: HT29 colon
[12] = system: SNB-75 CNS
[13] = system: SNB-19 CNS
[14] = system: U251 CNS
[15] = system: SK-MEL-5 melanoma
[16] = system: UACC-62 melanoma
[17] = system: LOX IMVI melanoma
[18] = system: SK-MEL-28 melanoma
[19] = system: PC-3 prostate
[20] = system: MALME-3M melanoma

SMILES	growth [1]	growth [2]	growth [3]	growth [4]	growth [5] [%]	growth [6]	growth [7]	growth [8]	growth [9]	growth [10] [%]	growth [11] [%]	growth [12]	growth [13] [%]	growth [14]	growth [15]	growth [16]	growth [17]	growth [18]	growth [19]	growth [20] [%]
Cc1c2c(nn1C(=O)c1nn(-c3ccc(Cl)cc3)cc1O)-c1ccccc1CC2	24.1%	-11.5% (active)	38.1%	31.8%	33.9	-15.1% (active)	9.85% (active)	-1.88% (active)	27.2%	25.1	30	46.7%	34.3	22.3%	24.3%	-6.22% (active)	17.5%	54.7%		
Cc1cc(=O)n2nnc3cc(C(F)(F)F)ccc3n12	105%	99.1%	108%	123%	107	92.7%	106%	106%	113%	101	104	116%	109	107%	109%	102%	106%	118%	101%	
CCCCN1C(=O)CC(SC2CC(=O)N(CCCC)C2=O)C1=O (stereo not drawn)	103%	118%	108%	122%	101	109%	105%	98.6%	113%	120	76.1	87.4%	99.5	107%	104%	96.6%	95%	121%	99.4%	
Cc1ccc(C2=NN(c3ccc(S(C)(=O)=O)cc3)C(=O)CC2)cc1	6.77% (active)	11.7%	47.8%	15.4%	55.2		-7.93% (active)	50.7%	10.2%		11.1	8.1% (active)	55		13.9%	42.9%	33.7%	51.4%	29.3%	45.5
CSc1nc2c(c(=O)n1C)CN(Cc1ccccc1)C(=O)CN2	109%	85.2%	96.8%	75.2%	104	103%	91.1%	86.9%	88.6%	85.7	110	76.9%	97.6	94%	101%	83.6%	92.1%	102%		
O=[N+]([O-])c1ccc(NCSc2ccc(Cl)cc2)cc1	98.3%	86.9%	94.3%	103%	94.1	105%	99.7%	101%	109%	96.9	107	98.6%	103	82%	100%	77.8%	81.9%	104%	80.9%	
CCn1cc(C(=O)O)c(=O)c2cc(F)c(N3CCNCC3)cc21	106%	96.6%	100%	118%	103	93%		106%	117%	102	109	98.2%		101%	99.3%		98.7%	115%	102%	
IC(I)I	107%	120%	88.6%	125%	96.4	114%	118%	109%	99%	101		90.8%		102%	104%	88.9%		109%	109%	
COc1ccc(/C=c2\sc3n(c2=O)C(c2cc(OC)c(OC)c(OC)c2)C=C(c2ccc(OC)c(OC)c2)N=3)cc1OC (stereo not drawn)	112%	89.9%	85.5%	105%	91.1	115%		88.9%	100%	90.3		76.2%	89.9	98.9%	83.4%	85.6%	93.8%	104%	86.6%	
COc1cc(-c2ccc(N=Nc3ccc4c(S(=O)(=O)O)ccc(N)c4c3O)c(OC)c2)ccc1N=Nc1ccc2c(S(=O)(=O)O)ccc(N)c2c1O	122%	121%	106%	93.3%	102		102%	109%	107%	110	105	70.9%	110	107%	105%	111%	102%	103%	98.7%	
COc1ccc(C2CC(c3cccs3)=NN2c2ccc(S(N)(=O)=O)cc2)cc1 (stereo not drawn)	102%	67.6%	91.9%	93.6%	97.6	95.8%	104%	30.5%	78.4%	84.3	86.8	70.7%		78%	60.8%	42.8%	102%	63.2%	49.9%	
CCOc1ccccc1/C=N\N=C(\N)N/N=C/c1ccccc1OCC	46.1%	16.3%	52.5%	-1.54% (active)	47.2	23.4%	17.3%	39.1%	12.7%	24.7	10.7	-3.85% (active)	43		17.8%	30.9%	30.9%	42.9%	31.9%	
CC(C)c1ccc(C(C)C(=O)N(CC2=C(C(C)c3ccccn3)c3ccccc3C2)C(C)C)cc1 (stereo not drawn)	57.6%	24.5%	48.4%	45.6%	46	25.6%	61.4%	49.3%	48.1%	30.3	22.3	49.3%	58.2		30.2%	53.4%	31.1%	79.7%	17.9%	
C[n+]1c2ccccc2nc2ccccc21	-59.4% (active)	25.5%	-2.35% (active)	24.3%	20.7	23.4%	29.1%		-55.7% (active)	21.3	21.2	22.8%		4.11% (active)	3.8% (active)	-34.3% (active)	-36.5% (active)	-2.36% (active)	7.71% (active)	
COc1ccc2c(c1)C(CC(=O)NN)CCC2 (stereo not drawn)	114%	94.3%	101%	115%	96.3	109%	100%	90.5%	104%	104	112	89.9%		102%	104%	104%	93.7%	113%	100%	
S=C1N(c2ccccc2)CN(C2CCCCC2)CN1c1ccccc1	107%	101%	98.2%	109%	118		88.1%	2.41% (active)	100%	95.3	99.5	90.1%	95.3	98.5%	97.9%	97.7%	95.6%	104%	84%	
Cc1ccc(NC(=O)N2CCCCC2)cc1[N+](=O)[O-]	108%	106%	95.5%	106%	81.1		92.6%	-0.113% (active)	90.8%	96		90.5%	98.4	101%	103%	86.7%	97%	105%	76.6%	
CC(C)(C)c1nn(-c2ccccc2)c2c1CC1(CN2Cc2ccc(Cl)cc2)C(=O)c2ccccc2C1=O	95.8%	81.3%	83.2%	95.3%	89			76.1%	87.1%	88.2	65.1	120%	84.5	85.7%	78.5%	73.6%	81.8%	102%	44.2%	
